Laboratory results as given in PubChem BioAssay AID1345085 (National Center for Advancing Translational Sciences (NCATS), 2018).
Records with an inconclusive call do not appear. The source made the active and inactive calls. Calls follow the shape of the dose curve; as a rule, active = well fitted cell-killing curve with a large enough effect; inconclusive = small, poorly fitted or top-dose-only effect, or effect the other way; inactive = no such curve, though single readings can be large or run the other way.

System: HeLa
Experiment: Confirmatory qHTS for gynecologic anti-cancer compounds from libraries of approved drugs and bioactive compounds; also: nearly all actives have a fitted effect of over 55% in size
Conditions: gynecologic cancer cell panel viability, ATPlite luminescence, 48 h; series mostly up to 57.6 µM
Summary of the method: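 ATPlite luminescence read-out of cell viability; IC50 from 11-point 1:3 titrations, 57.5 uM to 0.977 nM, 48 h compound exposure at 37 C, 5% CO2. Cells seeded at 1,000/well 16 h before dosing.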
Potency is read from the fitted curve at half-maximal effect.

| SMILES | Potency |
| --- | --- |
| Cc1cc(SCc2sc(-c3ccc(C(F)(F)F)cc3)nc2C)ccc1OCC(=O)O | inactive |
| CC(C)n1c(/C=C/[C@@H](O)C[C@@H](O)CC(=O)O)c(-c2ccc(F)cc2)c2ccccc21 | 5.44 µM (active) |
| CC(C)Oc1ccc2c(=O)c(-c3ccccc3)coc2c1 | 21.7 µM (active) |
